Sampled rows, rich in hits. Any-hit rate of the full collection: about 3.5%.
mHTT CaM bind – inhibitors of human mutant huntingtin-calmodulin interaction | AlphaScreen His-mHTT/GST-CaM binding, luminescence | AID 1671202 | hit rate 3.6% among 190,000 | inhibition, % at 15 µM;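 note: 0% = both proteins with DMSO and 100% = one protein alone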
Pf apPOL inh – Pf-apPOL DNA polymerase inhibition. AID 1794808. inhibition, % at 10 µM. Recombinant Pf-apPOL, molecular beacon fluorescence, 1.5 h. hit rate 0.25% among 210,000
An asterisk follows results filed as active; . = no result given; ! = not confirmed by another sample. Cut-off read from the data, not from the text of the source: active = inhibition above about 50%; inactive = the rest.

SMILES	mHTT CaM bind	Pf apPOL inh
CCC(=O)NC(c1ccc(C(C)C)cc1)c1cc([N+](=O)[O-])c2cccnc2c1O (stereo not given)	100*	-8
CCOC(=O)C(C)Oc1ccc2c(c1)OC(=Cc1cc(Br)ccc1OC)C2=O (stereo not given)	6	-7
Cc1ccc(S(=O)(=O)N2CCc3ccc(NC(=O)Cc4cccs4)cc3C2)cc1	5	-3
COC(=O)COc1ccc2c(c1C)OC(=Cc1cc(OC)c(OC)c(OC)c1)C2=O	-2	4
COc1ccc(N(C)C(=O)c2nc(C)n(C3CCN(S(C)(=O)=O)CC3)c2C)cc1	86*	-12
COc1ccc(-c2nc3ccc(C)cn3c2NC(=O)C2CCCCC2)cc1	40	0
CC(C)CC(=O)N1CCN(CC2CC=CCC2)CC1 (stereo not given)	4	91*
N#Cc1nc(COc2ccccc2Cl)oc1NCc1cccnc1	23	-1
Cc1cccc(N2CCN(Cc3cc([N+](=O)[O-])ccc3O)CC2)c1C	-1	4
COc1cc(Cl)c(C)cc1NC(=O)c1cccnc1	-5	97*
CCCCC[C@H](C)N1C[C@@H](COCc2ccccc2)Oc2cc(N3CC[C@H](O)C3)ccc2S1(=O)=O	88*	-8
CCN(CC)c1cc(CNC(=O)Nc2cccc(C)c2C)ccn1	-6	4
O=C(O)C1CSC(c2ccc([N+](=O)[O-])s2)N1 (stereo not given)	56*	-2
O=C(Cc1c(F)cccc1Cl)Nc1nnc(-c2ccsc2)o1	57*	8
COc1ccc(NC(=O)C2CCCN(c3nccc4sc(C)cc34)C2)cc1OC (stereo not given)	71*	-4
CC(C)c1ccc(S(=O)(=O)N2CCN(C)c3ccccc32)cc1	41	2
O=C(NC1CC2CC1N(C(=O)CCc1ccccc1)C2)c1cccnc1 (stereo not given)	0	-5
CCc1ccc(/C=C2\C(=O)Nc3ccc(Cl)cc32)cc1	44	-1
COc1ccc(/C=C/C2=NC(=C\c3ccccc3F)/C(=O)O2)cc1	5	-5
O=C(Nc1ccc(Cl)cc1)C1CCc2sc(C(=O)N3CCOCC3)cc2C1 (stereo not given)	28	-7
OC1(c2ccccc2)CCN(Cc2ccccc2)C1 (stereo not given)	-4	-4
CS(=O)(=O)N1CCC(Cc2ccccc2)CC1	-4	6
C=CCNc1nc(-c2c(C)nc3ccccn23)cs1	9	14
Cc1ccccc1-n1nc2c(c1NC(=O)c1cccc(C(F)(F)F)c1)CSC2	100*	-9
Cc1ccc(S(=O)(=O)CC(SC#N)c2ccccc2)cc1 (stereo not given)	-12	-5
SMILES	mHTT CaM bind	Pf apPOL inh
CC1(C(=O)NC2CCCC2)CCC(=O)N1Cc1ccc(F)cc1Cl (stereo not given)	-7	-19
CCOCCc1nnc(NC(=O)Nc2ccc(C)cc2)s1	-2	1
c1ccc(-c2cccc(-c3ccccn3)n2)nc1	100*	.
N#C/C(=C\c1cc([N+](=O)[O-])ccc1Cl)C(=O)NCCc1c[nH]c2ccccc12	96*	-4
CCOc1cccc2sc(N3CCN(C(=O)Nc4c(F)cccc4F)CC3)nc12	1	-6
CCCC(=O)Nc1c2c(nn1C(C)(C)C)CSC2	22	-2
CC(=O)Nc1ccccc1NC(=O)COc1ccccc1	-7	5
N#Cc1ccc(C2=COC3(CCCN(C(=O)c4cccc(F)c4)C3)C2)cc1 (stereo not given)	8	-3
COC(=O)N1C/C=C\C(c2ccc(OC)cc2)N(Cc2ccc(F)cc2)C(=O)C1 (stereo not given)	26	-2
CC(=O)N1CCc2cc(Br)cc(S(=O)(=O)CCC(=O)N3CCOCC3)c21	-2	3
Clc1ccc(Cn2cnc3ccccc32)cc1Cl	52*	-5
Cc1cccc(N2C(N)=C(C#N)C(c3cccs3)C3=C2CC(C)(C)CC3=O)c1 (stereo not given)	33	-4
O=C(O)c1cn[nH]c1-c1ccc(F)cc1	-2	1
Cc1ccc(Cl)cc1NC(=O)C1CC(=O)N(c2cccc([N+](=O)[O-])c2)C1 (stereo not given)	54*	-10
COC(CNC(=O)c1ccc(N2CCCCCC2)c([N+](=O)[O-])c1)OC	12	-2
Cc1cc(C)c(O)c(N=Cc2cc3c(cc2[N+](=O)[O-])OCO3)c1	52*	-2
O=C(NC(Nc1ccc([N+](=O)[O-])cc1)C(Cl)(Cl)Cl)c1cccc(Cl)c1 (stereo not given)	100*	0
CC(C)C(=O)NC(c1ccc(Cl)cc1Cl)c1ccc2cccnc2c1O (stereo not given)	96*	-66
COc1cccc(C(=O)N2CCc3c(c(C(=O)NCc4ccc(Cl)cc4)nn3C)C2)c1	90*	-2
N#C/C(=C\c1ccc(-c2ccc(Cl)c(Cl)c2)o1)c1[nH]nc(N)c1C#N	95*	-7
O=C(O)CSc1nnc2n1-c1ccc(Cl)cc1NN2	.	76*
COc1ccc(-c2csc(Nc3cccc(O)c3)n2)cc1	89*	-5
Cc1ccc(CNC(=O)c2oc3ccc(S(=O)(=O)N4CCCCC4)cc3c2C)cc1	-10	-6
CC(=O)Nc1ccc(/C=C2\SC(=Nc3ccccc3)NC2=O)cc1	3	-4
COCCNS(=O)(=O)c1ccccc1[N+](=O)[O-]	-8	-2
SMILES	mHTT CaM bind	Pf apPOL inh
Cc1cccc(/C=C/c2ccc3cccc(O)c3n2)c1O	38	-3
O=S(=O)(c1cc(Cl)ccc1Cl)n1nnc2ccccc21	57*	0
Cc1cccc(C(=O)Nc2ccc3ncnc(N4CCCCC4)c3c2)c1	18	1
O=C(Cc1cccs1)NCCOc1ccc2nnc(-c3ccc(F)cc3)n2n1	-4	3
CC1=C(C(=O)Nc2cc(C)ccn2)C(c2ccc([N+](=O)[O-])cc2)C2=C(CCCC2=O)N1 (stereo not given)	8	-3
COc1cc(NC(=O)c2cc(Cl)ccc2OC)c(OC)cc1NC(=O)c1ccccc1	-6	-5
Cc1cc(Nc2ccc(O)cc2)c2cc(Cl)ccc2n1	17	-7
COc1ccc(CN2CCN(c3ccc(F)cc3)CC2)c(OC)c1C	11	-7
CCNC(=O)N1CCCC(c2cccc(C(=O)NCCN3CCOCC3)c2)C1 (stereo not given)	5	-9
O=C(Nc1cccc2c1C(=O)NC2=O)c1ccc(Cl)s1	100*	1
O=C(c1ccccc1)N1CCCC2(CC(c3ccc(Cl)cc3)=CO2)C1 (stereo not given)	100*	0
CC(=O)N(C1=C(NC2CCCCC2)C(=O)c2ccccc2C1=O)c1ccc(F)c(F)c1	48	-6
Oc1ccccc1CN1CCCC1	1	-1
NC(=O)C1CCN(Cc2cncc(-c3ccc(Cl)cc3)c2)CC1	7	-3
CCC(=O)Nc1cccc(-c2noc(C3CCCN(C(=O)c4cc5ccccc5[nH]4)C3)n2)c1 (stereo not given)	59*	-4
COc1ccc(-c2ccc(/C=C3\Sc4ccccc4C3=O)o2)c([N+](=O)[O-])c1	51*	-4
O=C(Nc1ccc(SCC(=O)N2CCc3ccccc32)nn1)c1cccs1	-8	-8
Oc1ccc(C2Oc3ccccc3C3CC(c4cccs4)=NN32)cc1O (stereo not given)	29	-1
